This note sets out measurements from PubChem BioAssay (NCATS).

Structures are written as SMILES. Inconclusive results are not listed. Entries that show only a call come without a potency. The source made the active and inactive calls. Calls follow the shape of the dose curve; as a rule, active = well fitted curve in the direction sought with a large enough effect; inconclusive = small, poorly fitted or top-dose-only effect, or another doubt; inactive = no such curve, though single readings can be large; an effect the other way counts as inactive or inconclusive.
Potency is read from the fitted curve at half-maximal effect.

One assay is described as follows: Cell Viability - LYMP1-003 - Assay at 24 hr (AID 963). The following applies: LYMP1-003 lymphoblastoid cell viability; series mostly up to 92.2 µM. Summed up: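 Acute toxicity in LYMP1-003 lymphoblastoid cells: 24 hr compound treatment at 37 C, ATP measured with CellTiter-Glo after 30 min at room temperature. AC50 derived by fitting the Hill equation to qHTS titrations.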
Take `CCNc1nc(Cl)nc(NC(C)C)n1`: the Potency entry is “inactive”.

In the case of `ClC1=C(Cl)C2(Cl)C3C4CC(C5OC45)C3C1(Cl)C2(Cl)Cl` (stereo unspecified), the Potency is 25.1 µM (active).

Consider `CCOCN(C(=O)CCl)c1c(C)cccc1CC`, for which the Potency entry is “inactive”.

As to `ClC(Cl)=C(c1ccc(Cl)cc1)c1ccc(Cl)cc1`, the Potency result is “inactive”.

`O=C(O)COc1ccc(Cl)cc1Cl`: the Potency result was “inactive”.

Consider `COC(=O)NC(=S)Nc1ccccc1NC(=S)NC(=O)OC`, for which the Potency entry was “inactive”.

In the case of `C/C=C/c1ccc2c(c1)OCO2`, the Potency result is “inactive”.

For the compound `COP(=S)(OC)Oc1ccc([N+](=O)[O-])cc1`, the Potency result is “inactive”.

In the case of `C=CCc1ccc(OC)cc1`, the Potency result was “inactive”.

Consider `CNC(=O)O/N=C/C(C)(C)SC`, for which the Potency entry is “inactive”.

`c1ccc(N=Nc2ccccc2)cc1`: the Potency entry was “inactive”.

Turning to `CCc1cccc(CC)c1N(COC)C(=O)CCl`, the Potency entry was “inactive”.

A further assay in a line: Cell Viability - LYMP1-003 - Assay at 40 hr (AID 964). Also: nearly all actives have a fitted effect of over 60% in size. Particulars: LYMP1-003 lymphoblastoid viability; series mostly up to 92.2 µM. In outline:
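This qHTS cytotoxicity screen treats human lymphoblastoid cells (LYMP1-003) with compounds for 40 hr and quantifies cellular ATP via luciferase luminescence.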
For `CCNc1nc(Cl)nc(NC(C)C)n1`, the Potency entry is “inactive”.

Consider `ClC1=C(Cl)C2(Cl)C3C4CC(C5OC45)C3C1(Cl)C2(Cl)Cl` (stereo unspecified), for which the Potency is 10 µM (active).

Turning to `CCOCN(C(=O)CCl)c1c(C)cccc1CC`, the Potency is 50.1 µM (active).

Take `ClC(Cl)=C(c1ccc(Cl)cc1)c1ccc(Cl)cc1`: the Potency entry was “inactive”.

`O=C(O)COc1ccc(Cl)cc1Cl`: the Potency result is “inactive”.

As for `C/C=C/c1ccc2c(c1)OCO2`, the Potency entry is “inactive”.

For the compound `COP(=S)(OC)Oc1ccc([N+](=O)[O-])cc1`, the Potency result was “inactive”.

For `O=S1OCC2C(CO1)C1(Cl)C(Cl)=C(Cl)C2(Cl)C1(Cl)Cl` (stereo unspecified), the Potency is 39.8 µM (active).

With `C=CCc1ccc(OC)cc1`, the Potency entry was “inactive”.

As for `CNC(=O)O/N=C/C(C)(C)SC`, the Potency entry is “inactive”.

With `c1ccc(N=Nc2ccccc2)cc1`, the Potency entry is “inactive”.

The next assay is described as follows: Cell Viability - LYMP2-003 (AID 965).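 Also: cells exposed to compounds for 24 h before reading; nearly all actives have a fitted effect of over 50% in size.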 The following applies: LYMP2-003 lymphoblastoid cell viability; series mostly up to 92.2 µM. Summed up: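 CellTiter-Glo luminescence (cellular ATP) after 24 h compound exposure at 37 C in complete medium; 2500 cells/well, 5 h settling beforehand. Concentration-response fitted to standard Hill equation for AC50. Tetraoctylammonium bromide served as positive control.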
Turning to `CCNc1nc(Cl)nc(NC(C)C)n1`, the Potency entry is “inactive”.

Turning to `ClC1=C(Cl)C2(Cl)C3C4CC(C5OC45)C3C1(Cl)C2(Cl)Cl` (stereo unspecified), the Potency was 25.1 µM (active).

Regarding `CCOCN(C(=O)CCl)c1c(C)cccc1CC`, the Potency was 50.1 µM (active).

`ClC(Cl)=C(c1ccc(Cl)cc1)c1ccc(Cl)cc1`: the Potency result was “inactive”.

`ClC1=C(Cl)C2(Cl)C3C4C=CC(C4)C3C1(Cl)C2(Cl)Cl` (stereo unspecified): the Potency was 31.6 µM (active).

Take `O=C(O)COc1ccc(Cl)cc1Cl`: the Potency entry is “inactive”.

Regarding `COC(=O)NC(=S)Nc1ccccc1NC(=S)NC(=O)OC`, the Potency entry was “inactive”.

`C/C=C/c1ccc2c(c1)OCO2`: the Potency result was “inactive”.

As for `COP(=S)(OC)Oc1ccc([N+](=O)[O-])cc1`, the Potency entry was “inactive”.

On to `C=CCc1ccc(OC)cc1`, for which the Potency result is “inactive”.

Take `ClC1=C(Cl)C2(Cl)C3C(Cl)C=CC3C1(Cl)C2(Cl)Cl` (stereo unspecified): the Potency was 39.8 µM (active).

For `CNC(=O)O/N=C/C(C)(C)SC`, the Potency entry was “inactive”.

Regarding `c1ccc(N=Nc2ccccc2)cc1`, the Potency entry was “inactive”.
